Assay [1] is described as follows: rapamycin-like changes in RPL19A-GFP expression – cell-based, S. cerevisiae, multiplex flow cytometry, primary screen (AID 1862; in the data active means percent of DMSO control GFP below about 86%;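 further: lower values mimic rapamycin by blocking the RPL19A rise seen in DMSO cells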). The conditions noted are these: S. cerevisiae RPL19A-GFP strain, flow cytometry fluorescence, 3 h; at 10 µM; stronger effect = lower value. A general note: Flow cytometry measures light scatter and fluorescence of single cells or particles in a stream.

Assay [2] is described as follows: TOR pathway RTG branch CIT2 reporter changes – S. cerevisiae, GFP fusion, multiplex flow cytometry, primary screen (AID 1870;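 active means percent response above a set limit, the screen-wide mean plus 3 SD, cut at about 130% in these data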;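 further: barcoded CIT2-GFP strain pooled with four other GFP strains with rapamycin as positive control; median GFP fluorescence per well over plate mean of DMSO wells so 100% = DMSO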). As to conditions: S. cerevisiae CIT2-GFP expression, 3 h, at 10 µM, stronger effect = higher value.
The nature of assay [3]: TOR pathway LAP4-GFP level changes – S. cerevisiae, multiplex flow cytometry, primary screen (AID 1873;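 active means GFP signal, as percent of the solvent control, above the screen mean plus 3 SD, about 149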). The conditions noted are these: S. cerevisiae LAP4-GFP expression, 3 h, at 10 µM, stronger effect = higher value.
The nature of assay [4]: reduced mouse 2C T cell binding to pMHC/ICAM-1 vesicles – MLPCN validation set, flow cytometry, LFA-1/ICAM-1 modulator project, pilot screen (AID 2523;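 active means response below a set limit, under 55% cells CD8-positive and vesicle-bound, and CD8 cells' 90th-percentile brightness under 279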;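 on vesicle binding response: mean PE anti-B7-1 fluorescence of CD8+ cells relative to row control; 100% = QL9-loaded vesicles with DMSO vehicle in the same plate row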). As to conditions: 2C mouse CD8+ T cells, at 7 µM, stronger effect = lower value; double positive events: measured here: CD8+/vesicle+ event percentage.
Assay [5] deals with Integrin beta-1 (Homo sapiens) + Integrin alpha-4 (Homo sapiens) (UniProt P13612+P05556). Put plainly: alpha4beta1 integrin LIBS antibody binding reduction – U937 cells, HUTS-21 mAb, flow cytometry, validation set, VLA-4 allosteric modulator project, pilot screen (AID 2674;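 active means inhibition above 50%, about 3 SD of the validation set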;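 further: antibody binding induced by the VLA-4 ligand LDV present at three times its Kd; 0% = LDV ligand with antibody and no compound and 100% = antibody without LDV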). As to conditions: HUTS-21 LIBS mAb binding, at 6.7 µM, stronger effect = higher value.
Assay [6] is described as follows: calorie-restriction mimetic ROS inhibitors, yeast – validation compound set, pilot screen (AID 2706;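 active means superoxide response below 65% of plate, a cut near 3 SD across the whole screen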;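 further: yeast exposed to compound for one week at 30 degrees C before staining; 100% = mean of all compound wells on the same plate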). The conditions noted are these: S. cerevisiae aging, superoxide DHE fluorescence; at 10 µM; stronger effect = lower value.
Assay [7] has as its target Beta-adrenergic receptor kinase 1 (Homo sapiens) (UniProt P25098). In words: GRK2 binders displacing RNA aptamer, biochemical, validation, human GRK2, bead flow cytometry (AID 488806;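 active means aptamer binding inhibition above 30%, about 3 SD of noise from non-fluorescent compounds; inactive means inhibition at or below 30%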). As to conditions: bead-bound GRK2, FAM-aptamer displacement, at 10 µM, stronger effect = higher value.
Assay [8] concerns the target AP-2 complex subunit beta (Homo sapiens) (UniProt P63010). In words: beta-arrestin/AP2 interaction blockers – biochemical, validation set, GST-AP2 beads, flow cytometry, pilot screen (AID 504541;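 active means inhibition above 54%, about 3 SD of non-fluorescent compounds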;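 further: AP2 carries R879A mutation and is captured from E. coli lysate; bead-bound FITC arrestin peptide fluorescence measuring arrestin peptide binding to AP2; 0% = DMSO wells and 100% = excess unlabeled arrestin peptide control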). The conditions noted are these: FITC arrestin peptide, at 10 µM, stronger effect = higher value.
Assay [9] in a line: cytosolic pH regulators acting via V-ATPase – S. cerevisiae, pHLuorin, HTS validation (AID 504600; in the data active means response above about 15%;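 further: plate controls were DMSO for no effect and reference compound for full effect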). The conditions noted are these: V-ATPase proton transport, at 10 µM, stronger effect = higher value.
Assay [10] has as its system anti-desmoglein-3 scFv antibody binding to human DSG3. Put plainly: blockers of pathogenic pemphigus antibody–desmoglein-3 binding – biochemical, validation compound set, bead-based, flow cytometry, pilot screen (AID 588368;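 active means binding below the plate cutoff, the plate median minus 3 SD, with a reading above zero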;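 further: signal is the median channel fluorescence of bead-bound GFP antibody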). The conditions noted are these: Protein G beads, DSG3-Fc, scFv-GFP binding, at 10 µM, stronger effect = lower value.
Assay [11] deals with Botulinum neurotoxin type F light chain protease (Clostridium botulinum). Put plainly: Clostridium botulinum type F light chain protease inhibitors, microsphere substrate cleavage, validation (AID 588459). As to conditions: multiplex microsphere protease substrate cleavage assay, flow cytometry; at 10 µM; stronger effect = higher value.
Assay [12] concerns the target Botulinum neurotoxin type A (Clostridium botulinum) (UniProt P0DPI0). Put plainly: BoNT/A light chain protease inhibitors, biochemical, multiplex microsphere flow cytometry, validation set (AID 588460). The conditions noted are these: at 10 µM, stronger effect = higher value.
Assay [13] has as its target Lethal factor (Bacillus anthracis) (UniProt P15917). Put plainly: Bacillus anthracis lethal factor inhibition, microsphere flow cytometry protease assay, validation at 10 µM (AID 588461). The conditions noted are these: multiplex microsphere protease cleavage assay, stronger effect = higher value.
Assay [14] is described as follows: Nile Red efflux blockade in pump-expressing yeast – validation compound set, multiplex, phenotypic, pilot screen (AID 588506;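 active means efflux inhibition above 0.42, the validation set average plus 4 SD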;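 further: Nile Red retained in cells so higher fluorescence means more efflux inhibition; 0 = negative control wells and 1 = enniatin B 25 µM full block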). The conditions noted are these: S. cerevisiae pump-expressing triplex, Nile Red efflux flow cytometry; at 10 µM; stronger effect = higher value.
In assay [15] the target is ATP-binding cassette sub-family B member 6 (Homo sapiens) (UniProt Q9NP58). In words: blockers of ABCB6-driven porphyrin uptake – K562-ABCB6 cells, flow cytometry, validation set, pilot screen (AID 588550;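 active means inhibition above the screen-wide mean plus 3 SD, about 51%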;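 further: 0% = DMSO wells and 100% = benzethonium chloride 70 µM positive control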). The conditions noted are these: K562-ABCB6 porphyrin accumulation, 1 h, at 10 µM, stronger effect = higher value.
Assay [16] is described as follows: AML differentiation inducers, ER-HoxA9 marrow cells – cell-based, GFP/MAC1 double positive, flow cytometry, validation set, primary screen (AID 588685;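 active means differentiation response of at least 50%, scaled between solvent and reference control, from cells with both markers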;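 further: compound exposure lasts four days before antibody staining and flow analysis; 0% = DMSO wells and 100% = 5 µM fulvestrant positive control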). The conditions noted are these: stronger effect = higher value.
Assay [17] in a line: hit retest on RPL19A-GFP reporter strain – cell-based, S. cerevisiae, flow cytometry, cherry picks, mother/daughter gates, confirmation (AID 2270;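 active means GFP response below 50% of the DMSO control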). As to conditions: 3 h, at 10 µM, stronger effect = lower value, 100 = same GFP as DMSO wells.
Assay [18] is described as follows: yeast TOR pathway reporter LAP4-GFP change – cell-based, cherry picks, flow cytometry, mother/daughter gates, confirmation (AID 2271;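 active means GFP response above 150% of the DMSO control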;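 further: ratio of sample to DMSO plate mean so 100% equals DMSO level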). As to conditions: S. cerevisiae LAP4-GFP strain, 3 h, at 10 µM, stronger effect = higher value.
A short description of assay [19]: TOR pathway CIT2 reporter hit retest – S. cerevisiae, GFP fusion, cherry picks, mother/daughter gates, confirmation (AID 2274;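 active means GFP response above 150% of the DMSO level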). The conditions noted are these: S. cerevisiae CIT2-GFP strain, flow cytometry, 3 h, at 10 µM, stronger effect = higher value.
Assay [20] in a line: TOR pathway GLN3 branch reporter MEP2-GFP changes – S. cerevisiae, multiplex flow cytometry, primary screen (AID 1867;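 active means GFP response, as percent of the DMSO control, above the screen-wide mean plus 3 SD, about 139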;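 further: median GFP channel fluorescence of barcode-gated MEP2-GFP cells measured by flow cytometry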). The conditions noted are these: S. cerevisiae MEP2-GFP strain, 3 h, at 10 µM, stronger effect = higher value.
Setting [21] is: measured here: daughter cell gate.
Setting [22] is: measured here: mother cell gate.
Where [23] appears, read: measured here: daughter cell gate response.
Where [24] appears, read: measured here: mother cell gate response.

Molecules are shown by their SMILES. Inconclusive results are not listed. Calls of active or inactive are those of the source. Unless noted, how the calls were made is not given here.

For the molecule `C=CC1CN2CCC1CC2[C@@H](OC(=O)c1ccc(OC)cc1)c1ccnc2ccccc12` (stereo partly drawn), the percent of DMSO control GFP in assay [1] is 96.1% (inactive). Also, the percent response of DMSO control in [2] was 107% (inactive). In addition, in [3], the GFP response vs DMSO is 74.8% (inactive). Besides, in [4], the double positive events came to 59.2%. Further, the vesicle binding response in assay [4] was 222% (inactive). Further, the inhibition in [5] is 4.52% (inactive); in assay [8] it was -4.1% (inactive); in assay [11], 2.8% (inactive); in assay [12], 0.4% (inactive); in [13] it was -2% (inactive); in assay [15], 5% (inactive). Besides, the superoxide response (% of plate) in [6] is 105% (inactive). Moreover, in assay [7], the aptamer binding inhibition was -2% (inactive). Besides, the response in assay [9] is -0.74% (inactive). Besides, the binding (% of control) in assay [10] was 109% (inactive). The efflux inhibition (fraction of control) in assay [14] was 0.01 (inactive). Moreover, in assay [16], the differentiation response is -8.19% (inactive).
Turning to `N#CC(C#N)=Cc1ccc(N2CCCC2)cc1`, the results for the GFP response vs DMSO in [17], in assay [17] (setting [21]) and in assay [17] (setting [22]) were 105% (inactive), 102% and 107%, respectively. In addition, the GFP response relative to DMSO was 111% (inactive) in assay [18], 109% in assay [18] (setting [23]) and 112% in assay [18] (setting [24]). Further, the results for the GFP response, % of DMSO in assay [19], in assay [19] (setting [21]) and in assay [19] (setting [22]) were 105% (inactive), 106% and 104%, respectively.
Take `Nc1ccc2ccc3cccc[n+]3c2c1`: the GFP response vs DMSO in assay [17] is 111% (inactive); in [17] (setting [21]), 110%; in [17] (setting [22]), 110%. Also, the GFP response relative to DMSO in assay [18] was 181% (active); in assay [18] (setting [23]) it was 185%; in [18] (setting [24]) it was 178%. The GFP response, % of DMSO in assay [19] was 199% (active); in assay [19] (setting [21]), 204%; in assay [19] (setting [22]), 196%.
As to `CCOC(=O)C(C)Oc1cc(C)cc2oc(=O)c3c(c12)CCCC3` (stereo not drawn), the percent of DMSO control GFP in [1] was 95.2% (inactive). Also, the GFP response vs DMSO in assay [20] was 116% (inactive); in assay [3] it was 74.8% (inactive). Further, the percent response of DMSO control in [2] was 104% (inactive). In [4], this molecule gave a double positive events of 81.8%. Further, the inhibition is 0.64% (inactive) in assay [5]; -3.6% (inactive) in [8]; -0.4% (inactive) in assay [11]; -1.5% (inactive) in assay [12]; 0.6% (inactive) in [13]; 12% (inactive) in assay [15]. Moreover, the superoxide response (% of plate) in [6] was 103% (inactive). Also, the aptamer binding inhibition in [7] was 5% (inactive). Besides, the response in [9] is -8.97% (inactive). Moreover, the binding (% of control) in [10] was 97.6% (inactive). In addition, the efflux inhibition (fraction of control) in assay [14] was -0.46 (inactive). Besides, the differentiation response in assay [16] was -9.01% (inactive).
`Cc1ccc(N2C(=O)NC(=O)/C(=C\c3cn(CC(=O)O)c4ccccc34)C2=O)cc1`: the GFP response vs DMSO was 100% (inactive) in assay [17], 100% in [17] (setting [21]) and 101% in assay [17] (setting [22]). In addition, the GFP response relative to DMSO in assay [18] was 102% (inactive); in assay [18] (setting [23]) it was 102%; in assay [18] (setting [24]), 104%. For the same molecule, the GFP response, % of DMSO is 96.5% (inactive) in assay [19], 94.8% in [19] (setting [21]) and 96.6% in [19] (setting [22]).
Turning to `CCNC(=O)[C@H]1O[C@@H](n2cnc3c(N)ncnc32)[C@H](O)[C@@H]1O`, the percent of DMSO control GFP in assay [1] is 97% (inactive). Besides, the GFP response vs DMSO in assay [20] is 115% (inactive); in [3], 88.6% (inactive). The percent response of DMSO control in assay [2] is 104% (inactive). Also, the double positive events in assay [4] was determined as 48.3%. In addition, the inhibition was 15.2% (inactive) in assay [5]; 3.14% (inactive) in [8]; -4.2% (inactive) in [11]; 0% (inactive) in assay [12]; 2.8% (inactive) in assay [13]; 11% (inactive) in assay [15]. Moreover, the superoxide response (% of plate) in [6] is 111% (inactive). Besides, the aptamer binding inhibition in assay [7] was 66% (active). Moreover, the response in assay [9] was 0.72% (inactive). Besides, the binding (% of control) in assay [10] is 107% (inactive). In addition, in [14], the efflux inhibition (fraction of control) is 0.37 (inactive). In assay [16], the differentiation response is 5.73% (inactive).

By inhibition is commonly meant the drop in the measured response relative to a control, in per cent.

(Values after PubChem BioAssay.)
